According to PubChem BioAssay (NCATS):
Values joined by “and” are separate entries in the source; they are usually repeats but may differ in a detail not shown here. Equal entries are not always repeated. Results filed as inconclusive are left out. Active and inactive are the calls of the source. Unless noted, the call rests on the fitted dose curve; in most records, active means well fitted curve in the direction sought with a large enough effect; inconclusive means small, poorly fitted or top-dose-only effect, or another doubt; inactive means no such curve, though single readings can be large; an effect the other way counts as inactive or inconclusive.

Experiments:
[1] = target: Peptidyl-prolyl cis-trans isomerase NIMA-interacting 1 (Homo sapiens) (UniProt Q13526); assay: qHTS Validation Assay to Find Inhibitors of Pin1 (AID 504536; active means well fitted inhibition curve with a large enough effect in the polarisation, with a control signal flat, not every such curve was filed as active; the % refers to the polarisation;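 further: 0% = full Pin1 enzyme wells and -100% = no-enzyme wells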)
Method in brief: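 Fluorescence polarization competition: compounds (titration) displace HiFluor-488-labeled Pin1-1b peptide from Pin1 (0.3 uM final) in pH 7.5 HEPES buffer with DTT, 10 min at room temperature; %Activity normalized to no-enzyme wells, curves fitted.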

[2] = target: Phosphoglycerate kinase, glycosomal (Trypanosoma brucei brucei) (UniProt P07378); assay: qHTS Validation Assay to Find Inhibitors of Phosphoglycerate Kinase (AID 504547);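 further: control wells lack PGK and mark full inhibition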
Method in brief: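 Compounds are pinned into the substrate/PGK mixture, and GAPDH (100nM final) is added to start the reaction by producing 1,3-BPG. After 60 minutes at room temperature, Kinase-Glo Plus is added and luminescence is measured 10 minutes later.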

[3] = target: phosphoglycerate mutase (Leishmania major) (UniProt Q4Q090); assay: qHTS Validation Assay to Find Inhibitors of Phosphoglycerate Mutase (AID 504548); conditions: Potency: inhibition qHTS; further: series mostly up to about 58 µM; on the % scale 0 is the no-effect control and ±100 the full control effect
Method in brief: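 Lm PGAM at 1.25 nM final with substrate in 100 mM TEA pH 7.6, 5 mM MgCl2, 0.01% Tween-20; 45 min at room temperature. Kinase-GloPlus added, 10 min, end-point luminescence read.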

[4] = Inducers of the Endoplasmic Reticulum Stress Response (ERSR) in human glioma: Validation (AID 504836); further: 0% is about no effect
Method in brief: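 Stably transfected U87-MG glioma cells carrying a GRP78-based luciferase sensor; 16 h compound incubation. Luminescence end-point read 10 min after Bright-Glo addition at room temperature.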

[5] = target: Ubiquitin carboxyl-terminal hydrolase 1 (Homo sapiens) (UniProt O94782); assay: Inhibitors of USP1/UAF1: Pilot qHTS (AID 504865); further: nearly all actives have a fitted effect of over 35% in size; further: potency means the concentration at half of the fitted maximal effect
Method in brief: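 Kinetic fluorescence assay: 1nM USP1/UAF1, 15 min compound preincubation, then 150nM Ub-Rho; 480/540 nm.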

[6] = qHTS for Inhibitors of ATXN expression: Validation of Cytotoxic Assay (AID 588349); further: on the % scale 0 is the no-effect control and ±100 the full control effect
Method in brief: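 Cytotoxicity counter-screen: ATP-based luminescent viability (CellTiter Glo) after 72 hr exposure of HEK293 cells to a compound titration at 37 degrees C.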

[7] = qHTS for Inhibitors of ATXN expression: Validation (AID 588378); further: nearly all actives have a fitted effect of over 75% in size; further: potency means the concentration at half of the fitted maximal effect
Method in brief: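 Validation of ATXN2 expression inhibitors uses a cell-based luciferase fusion reporter in HEK293 cells, with 24 h compound exposure and paired viability (fluorescence) and reporter (luminescence) end-point reads.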

[8] = target: Estrogen receptor (Homo sapiens) (UniProt P03372); assay: qHTS assay for small molecule agonists of estrogen receptor alpha signaling (AID 588514; calls by dose curve;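 further: 0% = vehicle only and 100% = reference agonist; nearly all actives have a fitted effect of over 70% in size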)
Method in brief: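 EC50 and efficacy came from Hill fits of beta-lactamase reporter signal (CCF4 dye, 2 h at room temperature) scaled between DMSO and 20 nM 17-beta-estradiol. Agonist mode: HEK293 ER-alpha-UAS-bla cells in charcoal/dextran-stripped serum medium, 18 h compound exposure at 37 C.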

[9] = target: Androgen receptor (Homo sapiens) (UniProt P10275); assay: qHTS assay for small molecule agonists of androgen receptor signaling (AID 588515; active means well fitted curve in the direction sought with a large enough effect in the signal ratio, with a control signal flat; the % refers to the signal ratio; further: on the % scale 0 is the no-effect control and ±100 the full control effect); conditions: AR-UAS-bla HEK293, beta-lactamase ratio, agonist 16 h; stronger effect = higher value
Method in brief: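 Stimulation of an AR-responsive β-lactamase reporter in GripTite HEK293 cells was measured after 16 h compound exposure at 37 °C, via CCF4 fluorescence after 2 h RT. EC50 from Hill fits, normalized to R1881 at 30 nM.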

[10] = target: Androgen receptor (Homo sapiens) (UniProt P10275); assay: qHTS assay for small molecule antagonists of androgen receptor signaling (AID 588516; active means well fitted curve in the direction sought with a large enough effect in the signal ratio, with a control signal flat, not every such curve was filed as active; the % refers to the signal ratio; further: on the % scale 0 is the no-effect control and ±100 the full control effect)
Method in brief: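 Antagonist-mode qHTS: inhibition of R1881 (10 nM)-driven beta-lactamase expression in GripTite HEK 293 cells is measured after 16 h; values are Hill-derived IC50s normalized between R1881 and DMSO wells.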

[11] = target: Bile acid receptor (Homo sapiens) (UniProt Q96RI1); assay: qHTS assay for small molecule antagonists of farnesoid X receptor signaling (AID 588526; calls by dose curve; further: on the % scale 0 is the no-effect control and ±100 the full control effect)
Method in brief: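 Antagonist mode: titrated compounds tested against chenodeoxycholic acid stimulation (normalized to 50 uM CDCA and DMSO) in GeneBLAzer HEK293T cells for 16 h. Beta-lactamase read by CCF4 fluorescence; IC50 from Hill fits.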

[12] = target: Bile acid receptor (Homo sapiens) (UniProt Q96RI1); assay: qHTS assay for small molecule agonists of farnesoid X receptor signaling (AID 588527; calls by dose curve;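 further: series mostly up to about 77 µM; 0% = vehicle basal and 100% = reference agonist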); conditions: HEK293T FXR-UAS-bla, beta-lactamase ratio, 16 h; stronger effect = higher value
Method in brief: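 FXR-UAS-bla HEK293T cells (10% dialyzed FBS) preincubated 5-7 h at 37 C, then compounds at up to 92 uM for 16 h at 37 C. CCF4 beta-lactamase read-out after 2 h RT. Normalized to chenodeoxycholic acid (100 uM) and DMSO; Hill fit gave EC50 and efficacy.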

[13] = qHTS assay for small molecule antagonists of peroxisome proliferator-activated receptor delta signaling (AID 588535; active means well fitted inhibition curve with a large enough effect in the signal ratio, with a control signal flat, not every such curve was filed as active; the % refers to the signal ratio;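 on max response: cells co-treated with a PPAR-delta agonist as stimulator during compound exposure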); conditions: HEK293T PPARd-UAS-bla, beta-lactamase FRET ratio, 18 h; 460 nm channel
Method in brief: (§1)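 Fluorescence from CCF4-loaded GeneBLAzer PPAR-delta-UAS-bla HEK293T cells (2 hrs RT loading) quantified reporter inhibition after an 18 hr, 37 C compound exposure across a titration.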

[14] = target: Peroxisome proliferator-activated receptor delta (Homo sapiens) (UniProt Q03181); assay: as above
Method in brief: as §1

[15] = target: Peroxisome proliferator-activated receptor gamma (Homo sapiens) (UniProt P37231); assay: qHTS assay for small molecule agonists of peroxisome proliferator-activated receptor gamma signaling (AID 588536; active means well fitted curve in the direction sought with a large enough effect in the signal ratio, with a control signal flat, not every such curve was filed as active; the % refers to the signal ratio;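 further: 0% = DMSO basal wells and 100% = rosiglitazone at 2 µM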)
Method in brief: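 Cells were plated and held 6–6.5 h at 37 C, then compounds were added as a titration series. After a further 16 h, CCF4 dye was loaded for 2 h at room temperature and emission at 460/530 nm recorded.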

[16] = target: Estrogen receptor (Homo sapiens) (UniProt P03372); assay: qHTS assay for small molecule antagonists of estrogen receptor alpha signaling (AID 588513; active means well fitted curve in the direction sought with a large enough effect in the signal ratio, with a control signal flat, not every such curve was filed as active; the % refers to the signal ratio; further: on the % scale 0 is the no-effect control and ±100 the full control effect)
Method in brief: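 Cells were plated at 5000/well and incubated 4 h at 37 C. Compounds were added as 1:2 dilution series, duplicates. 17-beta-estradiol (0.5nM final) was added for 18 h before CCF4 detection.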

[17] = target: Glucocorticoid receptor (Homo sapiens) (UniProt P04150); assay: qHTS assay for small molecule agonists of glucocorticoid receptor signaling (AID 588532; active means well fitted curve in the direction sought with a large enough effect in the signal ratio, with a control signal flat; the % refers to the signal ratio;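 further: 100% = dexamethasone at 0.1 µM and 0% = DMSO only wells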); conditions: HeLa MMTV-bla, beta-lactamase ratio, agonist, 18 h; stronger effect = higher value; percent of dexamethasone control, DMSO zero
Method in brief: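 MMTV-bla HeLa beta-lactamase reporter cells in 1% charcoal/dextran FBS medium, compounds up to 92 uM for 18 h at 37 C, CCF4 readout; normalized to 0.1 uM dexamethasone (100%), EC50 and efficacy from Hill fits.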

[18] = target: Glucocorticoid receptor (Homo sapiens) (UniProt P04150); assay: qHTS assay for small molecule antagonists of glucocorticoid receptor signaling (AID 588533; active means well fitted inhibition curve with a large enough effect in the signal ratio, with a control signal flat, not every such curve was filed as active; the % refers to the signal ratio;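 further: cells stimulated with 2 nM dexamethasone as agonist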; further: potency means the concentration at half of the fitted maximal effect)
Method in brief: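 Antagonist-mode qHTS: compound titrations added to GRE-bla HeLa cells, then dexamethasone 2 nM final; 18 h, 37 C. CCF4 FRET fluorescence normalized to dexamethasone and DMSO; IC50 from Hill fit.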

Peroxisome proliferator-activated receptor delta (Homo sapiens), sequence (Q03181 whole entry, looked up): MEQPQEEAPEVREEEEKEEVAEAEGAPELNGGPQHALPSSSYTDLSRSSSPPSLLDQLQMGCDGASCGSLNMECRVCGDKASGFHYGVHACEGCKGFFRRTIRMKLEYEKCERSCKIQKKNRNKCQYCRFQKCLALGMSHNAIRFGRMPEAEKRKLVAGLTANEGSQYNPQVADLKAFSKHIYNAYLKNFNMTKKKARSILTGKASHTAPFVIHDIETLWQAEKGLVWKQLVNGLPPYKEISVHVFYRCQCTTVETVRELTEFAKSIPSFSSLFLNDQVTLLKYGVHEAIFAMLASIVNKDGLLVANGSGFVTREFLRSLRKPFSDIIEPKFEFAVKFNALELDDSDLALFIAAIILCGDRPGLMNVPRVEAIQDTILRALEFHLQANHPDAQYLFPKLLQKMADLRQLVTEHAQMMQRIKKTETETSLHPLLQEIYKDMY
Androgen receptor (Homo sapiens), sequence (P10275 whole entry, looked up): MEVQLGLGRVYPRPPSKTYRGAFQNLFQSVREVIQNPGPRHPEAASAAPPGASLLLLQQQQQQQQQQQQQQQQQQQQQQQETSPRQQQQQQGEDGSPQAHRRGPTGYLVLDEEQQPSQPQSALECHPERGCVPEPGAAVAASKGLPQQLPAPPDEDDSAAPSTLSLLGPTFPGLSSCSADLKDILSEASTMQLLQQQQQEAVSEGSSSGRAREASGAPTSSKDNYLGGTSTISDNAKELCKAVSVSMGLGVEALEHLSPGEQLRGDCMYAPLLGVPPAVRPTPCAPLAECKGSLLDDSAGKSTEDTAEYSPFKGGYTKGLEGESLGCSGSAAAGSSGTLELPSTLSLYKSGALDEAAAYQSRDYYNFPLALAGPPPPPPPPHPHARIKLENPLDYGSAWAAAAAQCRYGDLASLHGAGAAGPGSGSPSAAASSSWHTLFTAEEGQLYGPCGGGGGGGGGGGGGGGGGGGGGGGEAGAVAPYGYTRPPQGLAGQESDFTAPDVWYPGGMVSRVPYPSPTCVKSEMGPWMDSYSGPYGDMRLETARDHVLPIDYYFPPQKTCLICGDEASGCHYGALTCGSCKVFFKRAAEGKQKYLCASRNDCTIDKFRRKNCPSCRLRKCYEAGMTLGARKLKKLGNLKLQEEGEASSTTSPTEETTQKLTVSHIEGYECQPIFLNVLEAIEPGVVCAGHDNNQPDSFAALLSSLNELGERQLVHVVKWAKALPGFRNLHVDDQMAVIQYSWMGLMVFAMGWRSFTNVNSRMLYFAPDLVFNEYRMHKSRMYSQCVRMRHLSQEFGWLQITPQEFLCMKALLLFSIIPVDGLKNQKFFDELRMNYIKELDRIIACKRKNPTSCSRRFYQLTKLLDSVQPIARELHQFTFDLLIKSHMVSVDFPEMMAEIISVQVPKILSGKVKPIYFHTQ
Bile acid receptor (Homo sapiens), sequence (Q96RI1 whole entry, looked up): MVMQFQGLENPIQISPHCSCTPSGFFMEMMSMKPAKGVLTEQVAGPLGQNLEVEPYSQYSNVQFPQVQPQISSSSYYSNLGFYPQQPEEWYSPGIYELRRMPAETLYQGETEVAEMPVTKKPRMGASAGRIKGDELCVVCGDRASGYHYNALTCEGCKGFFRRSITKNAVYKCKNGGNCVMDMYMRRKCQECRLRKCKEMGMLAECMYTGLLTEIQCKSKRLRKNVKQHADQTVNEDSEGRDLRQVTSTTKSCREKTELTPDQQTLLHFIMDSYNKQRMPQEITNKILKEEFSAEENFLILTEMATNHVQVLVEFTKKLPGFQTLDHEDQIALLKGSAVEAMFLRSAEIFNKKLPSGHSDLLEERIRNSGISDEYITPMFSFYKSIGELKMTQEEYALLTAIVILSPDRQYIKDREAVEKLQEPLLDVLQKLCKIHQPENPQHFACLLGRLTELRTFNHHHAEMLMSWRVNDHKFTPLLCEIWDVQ
Phosphoglycerate kinase, glycosomal (Trypanosoma brucei brucei), sequence (P07378 whole entry, looked up): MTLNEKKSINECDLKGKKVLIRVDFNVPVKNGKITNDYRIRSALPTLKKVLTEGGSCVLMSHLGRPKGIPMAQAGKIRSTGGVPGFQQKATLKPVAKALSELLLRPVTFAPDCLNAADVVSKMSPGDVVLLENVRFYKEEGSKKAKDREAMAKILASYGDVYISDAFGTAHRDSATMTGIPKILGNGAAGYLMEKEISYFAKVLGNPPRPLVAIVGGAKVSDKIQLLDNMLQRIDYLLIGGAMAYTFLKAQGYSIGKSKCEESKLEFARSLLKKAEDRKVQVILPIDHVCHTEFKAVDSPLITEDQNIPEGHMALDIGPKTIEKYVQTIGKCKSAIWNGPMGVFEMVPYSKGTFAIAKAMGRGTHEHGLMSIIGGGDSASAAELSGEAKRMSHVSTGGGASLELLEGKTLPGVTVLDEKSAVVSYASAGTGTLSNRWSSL
phosphoglycerate mutase (Leishmania major), sequence (Q4Q090 1-553): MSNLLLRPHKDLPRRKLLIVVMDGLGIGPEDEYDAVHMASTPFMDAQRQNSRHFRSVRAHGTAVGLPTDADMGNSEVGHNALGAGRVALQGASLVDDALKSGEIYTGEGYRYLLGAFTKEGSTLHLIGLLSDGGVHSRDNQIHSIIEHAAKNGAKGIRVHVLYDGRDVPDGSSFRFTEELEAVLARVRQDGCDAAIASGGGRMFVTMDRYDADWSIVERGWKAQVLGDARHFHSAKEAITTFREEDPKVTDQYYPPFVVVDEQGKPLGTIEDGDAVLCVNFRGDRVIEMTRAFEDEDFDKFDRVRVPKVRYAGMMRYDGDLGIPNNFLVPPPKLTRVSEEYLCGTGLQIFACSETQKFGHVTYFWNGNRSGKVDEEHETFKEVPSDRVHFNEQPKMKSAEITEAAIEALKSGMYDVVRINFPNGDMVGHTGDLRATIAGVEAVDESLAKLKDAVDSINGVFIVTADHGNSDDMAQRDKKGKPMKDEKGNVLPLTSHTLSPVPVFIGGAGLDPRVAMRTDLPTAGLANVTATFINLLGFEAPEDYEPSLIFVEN
Peptidyl-prolyl cis-trans isomerase NIMA-interacting 1 (Homo sapiens), sequence (Q13526 whole entry, looked up): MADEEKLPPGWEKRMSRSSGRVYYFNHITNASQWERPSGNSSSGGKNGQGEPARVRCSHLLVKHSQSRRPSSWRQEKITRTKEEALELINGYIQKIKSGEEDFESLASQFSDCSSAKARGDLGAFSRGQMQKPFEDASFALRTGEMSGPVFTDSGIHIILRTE
Peroxisome proliferator-activated receptor gamma (Homo sapiens), sequence (P37231 whole entry, looked up): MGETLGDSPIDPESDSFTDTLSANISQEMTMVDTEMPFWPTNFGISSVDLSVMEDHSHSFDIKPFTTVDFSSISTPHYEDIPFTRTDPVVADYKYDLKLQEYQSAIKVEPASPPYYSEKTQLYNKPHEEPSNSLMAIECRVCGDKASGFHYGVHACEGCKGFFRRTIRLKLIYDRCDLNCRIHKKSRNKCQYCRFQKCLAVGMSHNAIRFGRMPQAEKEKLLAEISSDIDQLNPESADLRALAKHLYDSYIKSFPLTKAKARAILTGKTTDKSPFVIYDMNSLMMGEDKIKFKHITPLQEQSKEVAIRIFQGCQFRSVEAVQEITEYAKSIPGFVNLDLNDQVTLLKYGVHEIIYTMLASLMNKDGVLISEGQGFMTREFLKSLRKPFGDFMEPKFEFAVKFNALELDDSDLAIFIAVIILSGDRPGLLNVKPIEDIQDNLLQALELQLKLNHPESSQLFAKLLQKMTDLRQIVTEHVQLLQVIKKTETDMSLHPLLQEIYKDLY
Estrogen receptor (Homo sapiens), sequence (P03372 whole entry, looked up): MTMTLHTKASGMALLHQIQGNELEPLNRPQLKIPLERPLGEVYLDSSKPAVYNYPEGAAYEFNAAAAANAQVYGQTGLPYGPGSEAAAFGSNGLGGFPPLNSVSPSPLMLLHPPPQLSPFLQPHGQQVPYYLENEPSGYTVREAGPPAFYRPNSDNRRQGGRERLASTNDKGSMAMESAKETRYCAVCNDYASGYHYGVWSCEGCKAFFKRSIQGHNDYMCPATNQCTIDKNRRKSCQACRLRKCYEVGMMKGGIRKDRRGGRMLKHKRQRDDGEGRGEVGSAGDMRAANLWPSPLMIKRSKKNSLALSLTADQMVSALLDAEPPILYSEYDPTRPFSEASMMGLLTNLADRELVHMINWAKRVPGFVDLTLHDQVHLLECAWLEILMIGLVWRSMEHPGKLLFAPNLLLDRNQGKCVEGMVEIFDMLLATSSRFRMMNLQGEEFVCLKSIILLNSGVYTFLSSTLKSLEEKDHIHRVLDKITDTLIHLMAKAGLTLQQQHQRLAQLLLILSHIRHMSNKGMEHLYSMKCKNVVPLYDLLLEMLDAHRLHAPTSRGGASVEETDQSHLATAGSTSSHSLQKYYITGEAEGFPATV
Glucocorticoid receptor (Homo sapiens), sequence (P04150 whole entry, looked up): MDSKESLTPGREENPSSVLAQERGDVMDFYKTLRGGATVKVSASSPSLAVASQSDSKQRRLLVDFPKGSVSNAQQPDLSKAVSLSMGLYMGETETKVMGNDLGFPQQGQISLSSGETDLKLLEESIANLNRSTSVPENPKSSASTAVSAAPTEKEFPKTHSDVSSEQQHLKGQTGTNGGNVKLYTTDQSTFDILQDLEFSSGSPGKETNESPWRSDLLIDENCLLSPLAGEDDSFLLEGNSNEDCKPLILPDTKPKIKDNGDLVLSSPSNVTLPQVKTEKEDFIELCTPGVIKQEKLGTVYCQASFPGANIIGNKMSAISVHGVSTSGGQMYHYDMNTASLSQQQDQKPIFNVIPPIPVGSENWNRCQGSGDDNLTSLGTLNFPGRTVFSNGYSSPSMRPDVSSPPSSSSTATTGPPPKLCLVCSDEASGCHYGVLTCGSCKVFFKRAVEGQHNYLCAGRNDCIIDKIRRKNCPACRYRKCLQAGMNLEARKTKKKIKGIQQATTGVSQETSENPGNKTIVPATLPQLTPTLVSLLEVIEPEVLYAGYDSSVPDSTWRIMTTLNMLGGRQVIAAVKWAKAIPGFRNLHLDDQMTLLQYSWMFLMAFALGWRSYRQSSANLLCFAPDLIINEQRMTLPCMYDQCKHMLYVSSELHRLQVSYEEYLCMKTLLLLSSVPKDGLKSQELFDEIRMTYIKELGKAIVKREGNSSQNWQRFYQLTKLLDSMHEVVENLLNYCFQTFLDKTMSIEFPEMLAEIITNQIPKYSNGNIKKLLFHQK

Cc1cc([C@@H]2CCCN2C)on1
inactive: Potency [1] | Potency [2] | Potency [3] | outcome [4] | Potency [5] | Potency [6] | Potency [7]

N=C(N)c1ccc(CS(=O)(=O)F)cc1
inactive: Potency [1] | Potency [2] | Potency [3] | outcome [4] | Potency [5] | Potency [6] | Potency [7]

C[C@@H]1O[C@@H](O[C@H]2C[C@@H](O)[C@]3(CO)[C@@H]4C(CC[C@]3(O)C2)[C@@]2(O)CC[C@H]([C@@H]3COC(=O)C3)[C@@]2(C)C[C@H]4O)[C@H](O)[C@H](O)[C@H]1O (stereo partly specified)
active: Potency [7] 1.78 µM
inactive: Potency [1] | Potency [2] | Potency [3] | outcome [4] | Potency [5]

O[C@H]1[C@H]2[C@H](O)CCCN2C[C@H]1O
inactive: Potency [5]

CCCC(=O)OC(C(Cl)(Cl)Cl)P(=O)(OC)OC (stereo unspecified)
inactive: Potency [5]

CCC1(c2ccccc2)C(=O)NC(=O)N(C)C1=O (stereo unspecified)
inactive: Potency [5]

Clc1ccc(Cl)cc1
inactive: Potency [5]

O=[N+]([O-])/C=C/c1ccc2c(c1)OCO2
active: Potency [7] 10 µM
inactive: Potency [1] | Potency [2] | outcome [4] | Potency [5]

C=CCN(C1=NCCN1)c1c(Cl)cccc1Cl
inactive: Potency [1] | Potency [2] | Potency [3] | outcome [4] | Potency [5] | Potency [6] | Potency [7]

CCC1(CC)C(=O)NC(=O)N(C)C1=O
inactive: Potency [5]

C[N+]1(C)CCc2cc3c(cc2[C@H]1[C@@H]1OC(=O)c2c1ccc1c2OCO1)OCO3
inactive: Potency [1] | Potency [2] | Potency [3] | outcome [4] | Potency [5] | Potency [6] | Potency [7]

N#CCCN
inactive: Potency [1] | Potency [2] | Potency [3] | outcome [4] | Potency [5] | Potency [6] | Potency [7]

Cn1sc(Cl)cc1=O
inactive: Potency [5]

CCCN1CCc2cc(O)cc3c2[C@H]1Cc1ccc(O)c(O)c1-3
inactive: Potency [1] | Potency [2] | outcome [4] | Potency [5]

O=C1CCCCC1CN1CCCCC1 (stereo unspecified)
inactive: Potency [5]

CCN1C[C@@]2(COC)C3[C@@H](OC)C4[C@@H]1C3([C@@H]1C[C@]3(O)[C@H](OC(=O)c5ccccc5)[C@@H]1[C@]4(OC(C)=O)[C@@H](O)[C@@H]3OC)[C@H](OC)C[C@H]2O
inactive: Potency [1] | Potency [2] | Potency [3] | outcome [4] | Potency [5] | Potency [6] | Potency [7]

CNC1(c2ccccc2Cl)CCCCC1=O (stereo unspecified)
inactive: Potency [5]

CCCN1CCC[C@@H](c2cccc(O)c2)C1
inactive: Potency [1] | Potency [2] | outcome [4] | Potency [5] | Potency [6] | Potency [7]

CC(C)(O)[C@@H]1C2OC(=O)[C@@H]1[C@]1(O)C[C@H]3O[C@]34C(=O)O[C@H]2[C@]14C (tested in a mixture with another compound)
inactive: Potency [1] | Potency [2] | Potency [3] | outcome [4] | Potency [5] | Potency [6] | Potency [7]

CCCC[N+]1(C)C2CC(OC(=O)[C@H](CO)c3ccccc3)CC1C1OC12 (stereo partly specified)
inactive: Potency [1] | Potency [2] | outcome [4] | Potency [5] | Potency [6] | Potency [7]

C[C@]12CCC(=O)C[C@@H]1CC[C@@H]1[C@@H]2CC[C@]2(C)[C@@H](O)CC[C@@H]12
inactive: Potency [5]

N#CC1(N2CCCCC2)CCCCC1
inactive: Potency [5]

CN1CC[C@@]2(C)c3cc(OC(=O)Nc4ccccc4)ccc3N(C)[C@@H]12
inactive: Potency [1] | Potency [2] | Potency [3] | outcome [4] | Potency [7]

C[C@H](N)Cc1cccc(C(F)(F)F)c1
inactive: Potency [1] | Potency [2] | Potency [3] | outcome [4] | Potency [5] | Potency [6] | Potency [7]

C=CCN1CC[C@]23c4c5ccc(O)c4O[C@H]2[C@@H](O)C=C[C@H]3[C@H]1C5
inactive: Potency [5]

c1csc(C2(N3CCCCC3)CCCCC2)c1
inactive: Potency [5]

CCOc1ccc2c3c1O[C@H]1[C@@H](O)C=C[C@H]4[C@@H](C2)N(C)CC[C@@]341
inactive: Potency [5]

CC(=O)OCC1=C(C(=O)O)N2C(=O)[C@@H](NC(=O)CCC[C@@H](N)C(=O)O)[C@H]2SC1
inactive: Potency [1] | Potency [2] | Potency [3] | outcome [4] | Potency [5] | Potency [6] | Potency [7]

CCCC(C)C1(CC)C(=O)NC(=O)NC1=O (stereo unspecified)
inactive: Potency [5]

NCC(O)c1cccc(O)c1 (stereo unspecified)
inactive: Potency [5]

CN1CCCC(=C(c2cccs2)c2cccs2)C1
inactive: Potency [5]

COc1ccc2c(c1O)-c1cccc3c1[C@@H](C2)N(C)CC3
inactive: Potency [1] | Potency [2] | outcome [4] | Potency [5] | Potency [7]

CN1[C@@H]2CC[C@H]1CC(OC1c3ccccc3CCc3ccccc31)C2 (stereo partly specified)
inactive: Potency [5]

CC[N+](C)(CC)CCOC(=O)C(O)(c1ccccc1)c1ccccc1
inactive: Potency [5]

C=CCN1CCc2cccc3c2[C@H]1Cc1ccc(O)c(O)c1-3
inactive: Potency [1] | Potency [2] | outcome [4] | Potency [5]

Clc1ccc(C2(Cn3cncn3)OCCO2)c(Cl)c1
inactive: Potency [5]

CC(=O)O[C@H]1CC[C@H]2[C@@H]3CCC4=CC(=O)CCC4=C3C=C[C@]12C
inactive: Potency [5]

CCNC(=O)[C@H]1O[C@@H](n2cnc3c(N)ncnc32)[C@H](O)[C@@H]1O
inactive: Potency [1] | Potency [2] | outcome [4] | Potency [5] | Potency [6] | Potency [7]

CN1CCc2cc(O)cc3c2[C@H]1Cc1ccc(O)c(O)c1-3
inactive: Potency [1] | Potency [2] | outcome [4] | Potency [5] | Potency [6] | Potency [7]

O=C(CS(=O)C(c1ccccc1)c1ccccc1)NO (stereo unspecified)
inactive: Potency [5]

O=[N+]([O-])C(Br)(CO)CO
inactive: Potency [5] | Potency [8] | activation [9] -2.08% | outcome [10] | Potency [11] | activation [12] 2.54% | outcome [14] | outcome [15]
-53.3%: max response [13]

O=[N+]([O-])c1ccccc1
3.64%: max response [13]
inactive: Potency [5] | Potency [16] | Potency [8] | activation [17] -2.43% and 5.7% | Potency [18] | outcome [14] | outcome [15]

CC(C)CCON=O
inactive: Potency [5] | activation [17] -2.48% | Potency [18] | outcome [14] | outcome [15]
8.58%: max response [13]

[O]=[Cr](=[O])([OH])[O][Cr](=[O])(=[O])[OH]
active: Potency [5] 25.1 µM | Potency [18] 10 µM and 39.8 µM and 12.6 µM
-63.4%: max response [13]
inactive: Potency [16] | Potency [8] | outcome [10] | Potency [11] | activation [12] 9.26% and 4.19% | activation [17] -11.3% and -15.7% | outcome [14] | outcome [15]
